Only some compounds are listed: those with a hit (about 3.4% of all), similar ones and a draw of the others.
FBW7 activator – human FBW7 E3 ligase activation, primary screen; actives 0.13% (n = 650,000); normalized activity (activation), % at 26.1 µM; AID 1259310; AlphaScreen FBW7–phospho-cyclin E peptide binding, activator screen; in the data active = normalized activity above about 1.9%;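 note: purified mutant Fbw7 with reduced substrate affinity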
GPR151 activ – human GPR151 activation | PathHunter beta-arrestin GPR151 cells, luminescence | Q8TDV0 | AID 1508602 | actives 1% (n = 650,000) | activation, % at 11.2 µM; in the data active = activation above about 4.9%;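 note: 0% = median of compound wells and 100% = cells with positive control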
MITF primary – blocks human microphthalmia-associated transcription factor; O75030; AlphaScreen MITF homodimerization, bead proximity signal; inhibition, % at 2.6 µM; actives 0.91% (n = 650,000); in the data active = inhibition above about 50%;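 note: 0% = vehicle wells with protein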
Target sequence (O75030 whole entry, looked up): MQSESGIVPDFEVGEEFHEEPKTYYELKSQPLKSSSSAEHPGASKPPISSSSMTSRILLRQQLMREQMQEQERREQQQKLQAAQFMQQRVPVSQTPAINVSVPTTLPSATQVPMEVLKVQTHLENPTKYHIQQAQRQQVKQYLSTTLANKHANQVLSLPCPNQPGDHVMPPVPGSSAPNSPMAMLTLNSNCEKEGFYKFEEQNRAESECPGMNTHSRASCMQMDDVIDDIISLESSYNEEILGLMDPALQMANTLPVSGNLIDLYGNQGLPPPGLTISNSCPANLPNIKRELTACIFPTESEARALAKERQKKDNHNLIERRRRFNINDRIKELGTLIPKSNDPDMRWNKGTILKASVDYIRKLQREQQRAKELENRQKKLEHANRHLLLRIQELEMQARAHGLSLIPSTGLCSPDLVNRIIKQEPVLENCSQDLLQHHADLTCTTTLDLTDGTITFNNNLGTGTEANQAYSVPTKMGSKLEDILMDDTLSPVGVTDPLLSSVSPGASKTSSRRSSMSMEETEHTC
TEAD-YAP inh – TEAD-YAP interaction inhibition; inhibition, % at 9.12 µM; actives 1.4% (n = 640,000); AID 1259422; HEK-TIYL cells, TEAD-Gal4/YAP UAS-luciferase luminescence; in the data active = inhibition above about 32%;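 note: 0% = median of test compound wells and 100% = reference inhibitor wells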
GPR151 conf act – human GPR151 activation, confirmation screen; shares compounds with GPR151 activ; GPR151 PathHunter beta-arrestin cells, luminescence, 90 min; % of EA-reagent control over plate median; activation, % at 11.2 µM; 6,700 tested, under 10 active;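 active = mean percent activation across replicates above the confirmation screen cutoff of 4.91%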
GPR119 ag – counter-screen for GPR151 activators: effect on human GPR119. shares compounds with GPR151 activ. GPR119 PathHunter beta-arrestin cells, luminescence, 90 min; 0 = compound-well median, 100 = enzyme-acceptor control. activation, % at 11.2 µM. actives 0.3% (n = 6,700). AID 1508611;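 active = mean percent activation in the counterscreen above 29.09%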;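 note: counterscreen on off-target GPR119 to flag nonselective hits from the GPR151 activator screen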
An asterisk follows results filed as active; · = not tested or not shown.

SMILES	FBW7 activator	GPR151 activ	MITF primary	TEAD-YAP inh	GPR151 conf act	GPR119 ag
Cc1ccc2nc3ccc(N4CCCC4)nn3c(=O)c2c1	0.0	0.1	1.5	-60.4	·	·
O=S(c1cc(Cl)cc(Cl)c1O)c1cc(Cl)cc(Cl)c1O	0.0	6.9*	6.6	-6.4	1.4	3.9
COc1ccc(C(=O)Nc2ccc(C(=O)N3CCCCC3)cc2)cc1	0.6	-1.0	3.2	-10.3	·	·
C=C(C)c1cccc(C(C)(C)NC(=O)Nc2ccccc2F)c1	0.3	9.5*	15.1	18.4	0.3	-8.2
Cc1nnc(SCCCn2c(N3CCOCC3)nc3c2c(=O)[nH]c(=O)n3C)s1	-0.1	6.9*	-8.1	-17.0	-0.1	0.7
Oc1ccccc1/C=N\Nc1nc2ccccc2[nH]1	-0.8	-0.1	16.0	-27.9	·	·
COc1ccc(C(=O)NC(c2ccco2)c2cc(Cl)c3cccnc3c2O)cc1 (stereo not drawn)	0.0	-1.4	11.5	1.1	·	·
CC1=CC(=C2C(=O)NC(=S)NC2=O)C=C(C(F)(F)F)N1CCN(C)C	-0.1	-0.2	3.7	4.8	·	·
O=C(CSCC(=O)Nc1ccccn1)Nc1ccc2ccccc2c1	-0.1	-1.5	0.4	-15.3	·	·
COc1ccc(CNC(=O)CCCc2nc3ccccc3c(=O)[nH]2)cc1	0.3	6.3*	-3.0	-2.3	1.2	5.6
Cc1ncc(CO)c(/C=N/NC(=O)c2ccccc2O)c1O	-1.6	3.5	48.6	-3.3	·	·
CC1CCCCN1Cc1ccc(C(=O)NCc2cnc3ccccc3c2)c(=O)[nH]1 (stereo not drawn)	0.1	10.8*	-1.5	18.9	0.7	7.0
O=C(COc1ccc(C(F)(F)F)cc1[N+](=O)[O-])Nc1ccc(Cl)cc1	-0.1	0.2	-2.0	-14.1	·	·
Cc1ccc(/C=N/n2c(C)n[nH]c2=S)o1	-0.1	6.4*	-4.8	3.6	0.6	-2.3
O=C(COc1ccc(Cl)cc1Cl)Nc1cc(-c2ccccc2)nn1CCO	0.2	5.9*	4.2	4.1	-0.4	10.4
CCOC(=O)c1c(C)n(C)c2ccc(OCC(O)Cn3nnc4ccccc43)cc12 (stereo not drawn)	-0.2	6.0*	12.1	12.1	0.1	4.1
COc1ccccc1C1CCCN1C(=O)CSc1ccc2nnc(-c3cccnc3)n2n1 (stereo not drawn)	0.0	0.9	4.0	6.5	·	·
CN1CCN(C(=O)c2ccc(S(=O)(=O)Cc3cc(F)ccc3F)c([N+](=O)[O-])c2)CC1	0.8	-1.9	12.2	13.6	·	·
Cc1ccc(-c2nc3cc(NC(=S)NC(=O)c4ccco4)ccc3o2)cc1	0.8	0.3	14.0	-46.4	·	·
O=c1oc2c(Cl)cc(Cl)cc2cc1-c1nc(-c2ccc(Cl)c(Cl)c2)cs1	0.1	-0.1	-5.1	0.0	·	·
COc1ccc(C=O)cc1Cn1cnc([N+](=O)[O-])n1	0.0	5.5*	0.2	8.1	-0.6	-3.3
O=C(CC(c1ccccc1)c1ccccc1O)NCC1OCCc2ccccc21 (stereo not drawn)	0.0	0.6	2.6	6.8	·	·
O=C(Nc1cccc2c(-c3ccccc3)ccnc12)C1CC1	0.0	-0.3	4.8	-59.0	·	·
Cc1ccc(S(=O)(=O)n2ccn(C(=O)c3ccccc3Br)c2=O)cc1	-0.1	4.9*	-3.0	-9.2	-0.9	-13.8
O=C(CSc1ccc(-c2ccccn2)nn1)N1CCN(c2ccccc2)CC1	-1.6	-0.6	8.9	7.1	·	·
SMILES	FBW7 activator	GPR151 activ	MITF primary	TEAD-YAP inh	GPR151 conf act	GPR119 ag
Cc1ccnc(SCc2nc3ccccn3c2Br)n1	0.5	14.8*	18.3	-31.5	-1.1	-14.2
CCOc1ccc(C(=O)N2CCN(c3oc(-c4ccc(Cl)cc4)nc3C#N)CC2)cc1	0.0	2.4	-3.5	1.8	·	·
O=C(c1ccc(-n2cnnn2)cc1)N1CCCc2ccccc21	-0.2	5.0*	-10.1	-0.2	0.3	-8.1
Cc1ccc(NC(=O)CCc2nnc3ccc(N4CCC(C)CC4)nn23)cc1	0.0	5.0*	-24.4	3.1	0.0	-5.0
Cc1nc2c(C(=O)NC3CCCCC3)cnn2c(C)c1Cc1ccc(F)cc1	-0.2	5.0*	-1.5	-10.2	-0.5	-9.1
COc1ccc(CNC(=O)c2c(Cl)cccc2Cl)cc1	0.5	5.7*	-3.1	-2.0	0.6	10.2
CCN(CC)C(=O)C1CCCN(C(=O)C2CC(Cc3cccc(F)c3)=NO2)C1 (stereo not drawn)	0.1	0.2	8.0	-14.4	·	·
CC1=C(C(=O)OCC2CCCO2)C(c2ccc([N+](=O)[O-])cc2)NC(=O)N1 (stereo not drawn)	-0.1	0.0	-0.8	3.2	·	·
COC(=O)C(NS(=O)(=O)c1ccc([N+](=O)[O-])cc1)c1ccccc1 (stereo not drawn)	0.1	9.3*	-1.5	9.1	0.3	3.2
O=C(Nc1cccc(F)c1)c1cccn(OCc2ccccc2F)c1=O	-0.1	-0.9	7.7	-30.6	·	·
COc1ccc(-n2ncc3c(=O)[nH]cnc32)cc1	0.5	-0.8	12.3	-1.9	·	·
Oc1ccc(Br)cc1C1Nc2ccccc2C(c2ccccc2)(c2ccccc2)O1 (stereo not drawn)	-0.1	-0.3	1.1	4.0	·	·
Cc1ccn2cc(-c3cc4ccccc4oc3=O)nc2c1	0.7	-7.4	4.4	-22.7	·	·
CCOc1cccc(CN2CCC(C(=O)NCc3ccccn3)CC2)c1O	-0.1	8.7*	53.6*	8.1	-1.0	-2.6
COc1cccc(NC(=O)C(=O)NCC2CCCO2)c1 (stereo not drawn)	0.0	-4.9	-3.4	-57.4	·	·
O=S(=O)(c1ccc(Cl)cc1)N(CCCN1CCOCC1)Cc1cccs1	-0.1	5.8*	47.9	-15.6	-0.2	6.1
c1ccc(CNc2nc(N3CCN(c4ccccn4)CC3)nc3c2ncn3-c2ccccc2)cc1	0.0	-1.0	19.5	1.1	·	·
O=C(CNS(=O)(=O)c1ccccc1)Nc1cccc(F)c1	0.2	6.0*	0.9	1.9	-0.3	-2.7
CCCC(=O)Oc1coc(CSc2nnc(NC(=O)C3CC3)s2)cc1=O	-0.1	5.4*	10.8	14.2	-1.1	-3.7
Cc1ccc(N(CC(=O)O)C2SC(=O)NC2=O)cc1 (stereo not drawn)	-0.1	5.7*	12.9	1.6	1.6	1.4
Cc1ccc(CSc2nnc(NC(=O)Cn3cnc4ccccc4c3=O)s2)cc1	0.2	5.0*	2.2	-12.1	-0.3	0.6
O=C(Cn1nc(C(=O)N2CCOCC2)cc1C1CC1)Nc1ccc(Cl)c(Cl)c1	-0.1	-1.6	4.1	-48.0	·	·
CCOC(=O)C1CCN(C(=O)CSCc2c(Cl)cccc2Cl)CC1	0.1	-1.4	2.3	2.5	·	·

Screening results from PubChem BioAssay.
